In the library only some 2.7% were active in any assay of this set; here they are far more common.
Env fusion inh = inhibitors of HIV Env-mediated cell fusion. HeLa-JRFL Env/CEM21 cell fusion, luciferase. inhibition, % at 12.3 µM. hit rate 1.1% among 360,000. AID 651610;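 active = mean replicate inhibition score of at least 50 and every replicate individually at or above 50; inconclusive = only one of the two criteria met; inactive = mean below 50 and not all replicates reaching 50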
F508del corr = CFTR F508del correction in bronchial cells. hit rate 0.36% among 350,000. CFBE cells, YFP halide quenching; stimulated with forskolin plus potentiator P3; % fluorescence drop versus neutral controls. activity (quench increase), % at 7.58 µM;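 active = mean added fluorescence quench of at least 8% versus neutral control, with both replicates also reaching 8%; inconclusive = only one of the mean or replicate conditions met; inactive = mean below 8% and not both replicates reaching 8%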;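 note: cells transiently co-express mutant CFTR-F508del with the halide-sensitive YFP; corrector assay measuring rescue of mutant channel to the surface after 24 h compound exposure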
PAX8 inh HTS = PAX8 transcriptional activity inhibition | hit rate 1.2% among 360,000 | AID 652154 | inhibition, % at 12.6 µM | RMG-I TPO-luciferase reporter, SteadyGlo, 24 h;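 active = mean replicate inhibition at least 60% with every replicate also reaching 60%; inconclusive = only one of the two criteria is met; inactive = mean below 60% and not all replicates reaching 60%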;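 note: luciferase light reporting Pax8 driven TPO promoter activity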
PGC1a acetyl inh = lowers PGC1a acetylation signal in U2OS cells; AlphaScreen anti-acetyl-lysine; with virally co-expressed GCN5 acetyltransferase; inhibition, % at 15.6 µM; hit rate 0.17% among 350,000;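 active = every replicate shows inhibition of at least 40%; inconclusive = mean inhibition at least 40% but some replicate below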
GSIS activator = GLuc luminescence reporter in INS-1E cells, primary screen for activators of glucose-dependent secretion of insulin; activation, % at 16.6 µM; hit rate 0.61% among 370,000; INS-1E GLuc reporter insulin secretion, 2-3 h;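 active = lowest replicate activation of at least 40%, so every replicate reaches that level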
EWS-Fli block = blocks EWS/Fli oncoprotein-driven transcription; A673 NR0B1-luciferase reporter, viability-normalised; inhibition, % at 12.6 µM; hit rate 0.67% among 350,000; AID 651661;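 active = mean inhibition of at least 50% after viability correction, with every replicate also passing that limit; inconclusive = mean reaches 50% but only one of two replicates passes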;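 note: firefly luciferase signal divided by Alamar Blue viability fluorescence both relative to DMSO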
Large screens that a line does not name were inactive; ! = not confirmed by another sample; [ ] = remark or other dose.

CC(C)NC(=O)Nc1ccc2c(c1)C(=O)N([C@H](C)CO)C[C@@H](C)[C@H](CN(C)Cc1ccncc1)OCCCC[C@@H](C)O2	none (no result: EWS-Fli block)
O=C1C(=O)c2cccnc2-c2ncccc21	Env fusion inh 60, PAX8 inh HTS 107 (no result: PGC1a acetyl inh)
COc1ccc(NC(=O)c2cc3n(n2)C(C(F)(F)F)CC(c2ccc4c(c2)OCO4)N3)cc1OC (stereo not given)	none (no result: Env fusion inh, F508del corr, PAX8 inh HTS, GSIS activator, EWS-Fli block)
CC1(C(=O)NCc2cccc(Cl)c2)Cc2c(-c3ccccc3)ccnc2O1 (stereo not given)	none
Cc1cc(C)c(C(=O)Nc2ccc3c(c2)OCCO3)c(C)c1	none (no result: PGC1a acetyl inh)
Cc1sc2ncnc(N3CCC(C(=O)N(C)CC(=O)Nc4ccc(Cl)c(C(F)(F)F)c4)CC3)c2c1C	PAX8 inh HTS 77.7 (no result: PGC1a acetyl inh)
N#Cc1ccccc1/C=N/Nc1nc(-c2ccccc2)c2cc(Cl)ccc2n1	none (no result: F508del corr, EWS-Fli block)
COc1ccc(OC)c(/C=C/C(=O)OCC(=O)N2C(C)CCCC2C)c1 (stereo not given)	Env fusion inh 92
COc1ccc(OC)c2sc(N3CCc4ccccc4C3)nc12	none
CNc1ccc(Br)cc(C(=O)/C=C/c2cc(OC)ccc2OC)c1=O	PAX8 inh HTS 92 (no result: F508del corr, GSIS activator, EWS-Fli block)
C/C=C/c1cnc2c(c1)C(=O)N([C@@H](C)CO)C[C@@H](C)[C@@H](CN(C)C(=O)NC1CCCCC1)O2	none
O=[N+]([O-])c1cccnc1S(=O)(=O)c1ccccc1	PAX8 inh HTS 110, GSIS activator 130 (no result: PGC1a acetyl inh)
O=CNc1ccc2c(c1)Cc1cc([N+](=O)[O-])ccc1-2	Env fusion inh 75
CCCC#Cc1ccc2c(c1)O[C@H](CN(C)S(=O)(=O)c1cccc(OC)c1)[C@H](C)CN([C@@H](C)CO)S2(=O)=O	none
CS(=O)(=O)Nc1ccc2c(c1)[C@@H]1C[C@@H](CC(=O)NCc3ccc(Oc4ccccc4)cc3)O[C@H](CO)[C@@H]1O2	EWS-Fli block 53
COc1ccc(NC(=O)Nc2ccc3c(c2)C(=O)N([C@@H](C)CO)C[C@H](C)[C@@H](CN(C)S(=O)(=O)c2cn(C)cn2)OCCCC[C@H](C)O3)cc1	none
Nc1ccn([C@H]2C[C@H](O)[C@@H](CO)O2)c(=O)n1	F508del corr 8.0!
O=C(C[C@@H]1CC[C@H]2[C@@H](COC[C@H](O)CN2C(=O)Nc2cccc(Cl)c2)O1)NCCCN1CCOCC1	none
Cc1ccc(S(=O)(=O)N(C)C[C@@H]2OCCCC[C@H](C)Oc3ccc(NS(=O)(=O)c4cn(C)cn4)cc3C(=O)N([C@@H](C)CO)C[C@@H]2C)cc1	none
COc1cccc(S(=O)(=O)Nc2ccc3c(c2)[C@@H]2C[C@@H](CC(=O)NCc4ccc(Cl)cc4)O[C@@H](CO)[C@@H]2O3)c1	PAX8 inh HTS 75.1!, EWS-Fli block 55.2
O=C(/C=C/c1cccnc1)/C=C/c1cccnc1	PAX8 inh HTS 92, PGC1a acetyl inh 81, EWS-Fli block 73
Cc1ccc(-c2ccc(C3[C@H]4CNC[C@@H]3N4C(=O)Nc3ccc(F)cc3)cc2)cc1 (stereo not given in full)	EWS-Fli block 62! (no result: Env fusion inh)
C=CCSc1nc(=O)n2cccc(C)c2n1	GSIS activator 67 (no result: Env fusion inh, PAX8 inh HTS)
N#Cc1ccc(OCC(=O)NNC(=O)C2CCCCC2)cc1	none
CCOc1ccc(C(=O)N/N=C(\c2ccccc2)c2ccccn2)cc1	PGC1a acetyl inh 80.3 (no result: Env fusion inh, F508del corr, PAX8 inh HTS, GSIS activator, EWS-Fli block)
COc1ccc(C[C@@H]2OC3(C=CC(=O)C=C3)O[C@H]2Cc2ccc(OC)cc2)cc1	PGC1a acetyl inh 90 (no result: Env fusion inh, F508del corr, PAX8 inh HTS, GSIS activator, EWS-Fli block)
CC(C)NC(=O)N1[C@H](CO)[C@H](c2ccccc2)C12CN(C(=O)CN(C)C)C2	none (no result: Env fusion inh)
C[C@H]1CCCCO[C@@H](CN(C)C(=O)Nc2ccc3c(c2)OCO3)[C@@H](C)CN([C@@H](C)CO)C(=O)c2cc(NS(=O)(=O)c3ccccc3)ccc2O1	none
COc1cccc(C(=O)NC(=S)N2CCN(c3ccc(C(F)(F)F)cc3[N+](=O)[O-])CC2)c1	EWS-Fli block 64 (no result: F508del corr)
CC1Cc2ccccc2N1C(=O)CSc1nnc2n1C(C)(C)Cc1ccccc1-2 (stereo not given)	none (no result: F508del corr, GSIS activator, EWS-Fli block)
CCC1(C)Cc2ccccc2-c2nc(SC)[nH]c(=O)c21 (stereo not given)	Env fusion inh 80, GSIS activator 60 (no result: PGC1a acetyl inh)
Cc1cccc(C2(c3cccc(C)c3)CC2C(=O)Nc2ccc([N+](=O)[O-])cc2O)c1 (stereo not given)	Env fusion inh 75, PAX8 inh HTS 95 (no result: F508del corr, PGC1a acetyl inh, EWS-Fli block)
COC(=O)[C@H](CCSC)NC(=O)Cn1cc(C)c(=O)[nH]c1=O	F508del corr 8.7 (no result: PGC1a acetyl inh)
COc1ccc(-c2csc(C(C)(O)c3cccc(OC)c3)n2)cc1 (stereo not given)	none
O=C(N/N=C/c1ccc(Cl)cc1)c1ccc2c(c1)OCO2	none
COc1ccccc1NS(=O)(=O)c1cccc(C(=O)N/N=C/c2c(C)nn(-c3ccccc3)c2N2CCCC2)c1	GSIS activator 73 (no result: Env fusion inh, PGC1a acetyl inh)
Cc1ccc(S(=O)(=O)N(C)C[C@H]2OCCCC[C@@H](C)Oc3ccc(NS(=O)(=O)c4ccc(Cl)cc4)cc3C(=O)N([C@@H](C)CO)C[C@H]2C)cc1	PAX8 inh HTS 72.7
O=C(O)C1(C(=O)O)CCCC1	none
CC(=O)Nc1cccc(-c2ccnc3c2CC(C(=O)NCCN(C)C)O3)c1 (stereo not given)	none (no result: PAX8 inh HTS)
C=CCNC(=O)[C@H]1[C@@H]2C(=O)O[C@@H](c3ccccc3)[C@@H](c3ccccc3)N2[C@@H](c2ccc(OCCO)cc2)[C@]12C(=O)N(C(=O)OCCOC)c1ccc(C#Cc3ccc(OC)cc3)cc12	none (no result: GSIS activator)
C/C(=C\CNc1ncnc2nc[nH]c12)CO	none (no result: Env fusion inh, PAX8 inh HTS)
C[C@H](CO)N1C[C@H](C)[C@H](CN(C)C(=O)C2CC2)Oc2cc(-c3ccccc3)ccc2S1(=O)=O	none (no result: PAX8 inh HTS)
CCCC#Cc1cnc2c(c1)C(=O)N([C@H](C)CO)C[C@H](C)[C@@H](CN(C)C)O2	none (no result: PAX8 inh HTS)
O=C(Nc1nc2ccccc2[nH]1)c1ccc(OC(F)F)cc1	none (no result: PGC1a acetyl inh)
COc1ccc2c3c([nH]c2c1)[C@H](CO)N(C(=O)c1ccccc1)CC31CN(S(=O)(=O)c2cccs2)C1	none (no result: Env fusion inh, PAX8 inh HTS)
O=[N+]([O-])c1cccc(-c2nnc(-c3ccc4c(c3)OCO4)o2)c1	PAX8 inh HTS 144 (no result: F508del corr, PGC1a acetyl inh)
C[C@@H]1CCCCO[C@H](CN(C)C(=O)Nc2cccc3ccccc23)[C@@H](C)CN([C@@H](C)CO)C(=O)c2cc(NC(=O)c3ccncc3)ccc2O1	none
C[C@@H]1CCCCO[C@@H](CN(C)Cc2ccc(C(F)(F)F)cc2)[C@H](C)CN([C@@H](C)CO)C(=O)c2cc(NC(=O)Nc3ccc(C(F)(F)F)cc3)ccc2O1	Env fusion inh 59[16.7 µM]

Assay outcomes deposited in PubChem BioAssay by Broad Institute.
